# Results filed as inconclusive are left out. Values without a mark were called inactive. The call rests on the fitted dose curve; in most records, active means well fitted curve in the direction sought with a large enough effect (not every such curve was filed as active); inconclusive means small, poorly fitted or top-dose-only effect, or effect the other way, or another doubt; inactive means no such curve, though single readings can be large or run the other way.
# Experiment: Cell viability assay for measurement of the protective activity of small molecules against cell death caused by Zika virus infection in human neural progenitor cells (hNPCs);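 further: 0% = ZIKV-infected cells without compound and 100% = uninfected cells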
# Details: hNPC ZIKV-induced death protection, ATP luminescence, 72 h; series mostly up to 46.1 µM; protection, negative = more death: at the top concentration
# From the text: National Center for Advancing Translational Sciences [NCATS] Johns Hopkins University School of Medicine Florida State University Assay Overview: Zika virus infection causes cell death in certain cell types including human neural progenitor cells (hNPCs), astrocytes, and astrocytoma cell line (SNB-19). This cell viability assay measures the ATP content (level) in human neural progenitor cells (hNPCs) using a luminescence readout that is proportional to viable cell numbers. Decrease in the luminescence signal after Zika virus infection indicates the cell death caused by Zika virus. Small molecule inhibitors […] the decreased luminescence signal after Zika virus infection, indicating the protective effect of that small molecule on the cell death caused by Zika virus infection. This observed protective effect of small molecules against Zika virus induced cell death may result from inhibition of virus replication or cellular response to the virus infection.
# Assay Protocol Summary: The medium for hNPCs consists of DMEM/F12, N2 supplement (ThermoFisher, Cat.# 17502048), NEAA (ThermoFisher, Cat. # 11140050), 2 ug/ml heparin, 2 uM cyclopamine, and B27 (ThermoFisher, Cat. # 17504044). The ATP content assay kit (PerkinElmer, Cat.# 6016731) was used to determine cell viability. The reagent was reconstituted and prepared as described by the manufacturer. Cells were seeded in 384- or 1536-well assay plates and cultured at 37 C with 5% CO2 for 16 to 20 hours. The typical cell seeding density in the 1536-well plate assay is 350 cells/well in 3 ul medium for hNPCs in the tissue cultured treated/PDL coated plates. Compounds were added to cells and incubated for one hour before addition of ZIKV solution to cells (2 FFU/cell). After incubation at 37 C with 5% CO2 for 72 hours, the reagent mixture of the ATP content assay kit was added to each well, followed by incubation at room temperature for 10 minutes. The luminescence intensity of the assay plates was measured using a ViewLux plate reader (PerkinElmer). […] The percentage inhibitions of the decreased cell viability by small molecule inhibitors were then calculated.
row,Compound,"protection, negative = more death [%]"
1,O=C(Nc1ccc(Br)cc1)c1cc(Br)cc(Br)c1O,-30.6
2,COc1cccc2c1C(=O)c1c(O)c3c(c(O)c1C2=O)C[C@@](O)(C(=O)CO)CC3OC1CC(N2CCOC(OC)C2)C(O)C(C)O1 (stereo partly drawn),-76.5
3,Cc1ccc([N+](=O)[O-])[c]2c1[O][Hg]2,-83.9
4,O=c1c2ccccc2[se]n1-c1ccccc1,-82.5
5,CC(=C(CCOC(=O)C(C)C)SSC(CCOC(=O)C(C)C)=C(C)N(C=O)Cc1cnc(C)nc1N)N(C=O)Cc1cnc(C)nc1N,-20.4
6,CN1CC(=O)N2C(Cc3c([nH]c4ccccc34)[C@H]2c2ccc3c(c2)OCO3)C1=O (stereo partly drawn),-18.4
7,CC(C)N[C@@H]1CCn2c(=O)[nH]c3cccc(c32)[C@@H]1O,14.3
8,CC(C)[C@H]1C(=O)N[C@H](CO)Cc2c[nH]c3cccc(c23)N1C,-0.586
9,Oc1ccc([C@H]2CNCc3c2ccc(O)c3O)cc1O,-46.6
10,CC(C)[N+](C)(CCC(C(N)=O)(c1ccccc1)c1ccccc1)C(C)C,-8.98
11,COC1(CS(=O)c2ccccc2)CCN(CCc2c[nH]c3ccc(F)cc23)CC1 (stereo not drawn),0.912
12,COP(=S)(OC)SCN1C(=O)c2ccccc2C1=O,-10.1
13,O=C1C=CC[C@@H]2[C@H]3CCCN4CCC[C@@H](CN12)[C@@H]34,2.65
14,CC[n+]1c(-c2ccccc2)c2cc(N)ccc2c2ccc(N)cc21,-82.9
15,O=S(=O)(CC1CS1)c1ccc(Oc2ccccc2)cc1 (stereo not drawn),-81.2
16,CC(O)CN1CCN(CC(=O)[O-])CCN(CC(=O)[O-])CCN(CC(=O)[O-])CC1.[Gd+3] (stereo not drawn),12.3
17,S=C(SSC(=S)N1CCCCC1)N1CCCCC1,-81.8
18,CN1CC[C@@]2(C)c3cc(OC(=O)Nc4ccccc4)ccc3N(C)[C@@H]12,-76.9
